PubChem BioAssay AID1159580 (chemical genetic matrix, 2015)
Values joined by “and” are separate entries in the source; they are usually repeats but may differ in a detail not shown here. Identical values can stand only once. Hit rate of the full screen: of about 5,500 compounds, about 2,000 (36%) were called active. About 18% were inconclusive and are not listed. Cut-off read from the data, not from the text of the source: active = normalized growth mostly below about 0.91 (no sharp cut-off); inconclusive = no clear call, values can overlap the other calls; inactive = mostly above about 0.92. Some of the results follow.

Assay: chemical genetic growth profiling, strain panel (AID 1159580);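 note: tested at 20 µM; growth read once vehicle control cultures reached saturation at 30 °C; 1 = growth at the plate median or of vehicle wells; lower values mean less growth of the strain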
Conditions: growth OD

Measured: normalized growth

CCCC(C(=O)OCCN(CC)CC)(c1ccccc1)c1ccccc1
inactive: S. cerevisiae deletion strains, locus YJR075W, strain HOC1, active compounds read low 1 and 0.971 | S. cerevisiae deletion strains, locus YKL009W, strain mrt4, active compounds read low 0.982 | S. cerevisiae deletion strains, locus YKL068W, active compounds read low 0.995 | S. cerevisiae deletion strains, locus YKL085W, strain MDH1 (second series), active compounds read low 0.99 | S. cerevisiae deletion strains, locus YKL085W, strain MDH1, active compounds read low 0.99 | S. cerevisiae deletion strains, locus YKL160W, strain elf1, active compounds read low 0.982 | S. cerevisiae deletion strains, locus YKL190W, strain CNB1, active compounds read low 0.995 | S. cerevisiae deletion strains, locus YKR001C, strain vps1, active compounds read low 0.999 | S. cerevisiae deletion strains, locus YKR026C, strain gcn3, active compounds read low 1 | S. cerevisiae deletion strains, locus YKR091W, strain srl3, active compounds read low 1 | S. cerevisiae deletion strains, locus YLL001W, strain dnm1, active compounds read low 0.998 | S. cerevisiae deletion strains, locus YLL026W, active compounds read low 1.01 | S. cerevisiae deletion strains, locus YLL041C, strain sdh2, active compounds read low 1 | S. cerevisiae deletion strains, locus YLR027C, strain aat2, active compounds read low 1 | S. cerevisiae deletion strains, locus YLR039C, strain RIC1, active compounds read low 1.16 | S. cerevisiae deletion strains, locus YLR058C, strain SHM2, active compounds read low 1.01 | S. cerevisiae deletion strains, locus YLR102C, strain apc9, active compounds read low 0.994 | S. cerevisiae deletion strains, locus YLR113W, strain HOG1, active compounds read low 0.966 | S. cerevisiae deletion strains, locus YLR221C, strain rsa3, active compounds read low 0.991 | S. cerevisiae deletion strains, locus YLR258W, strain gsy2, active compounds read low 0.989 | S. cerevisiae deletion strains, locus YLR262C, strain YPT6 (second series), active compounds read low 1.12 | S. cerevisiae deletion strains, locus YLR262C, strain YPT6, active compounds read low 1.25 | S. cerevisiae deletion strains, locus YLR268W, strain sec22, active compounds read low 0.977 | S. cerevisiae deletion strains, locus YLR320W, strain mms22, active compounds read low 0.968 | S. cerevisiae deletion strains, locus YLR330W, strain CHS5, active compounds read low 1.01 | S. cerevisiae deletion strains, locus YLR342W, strain FKS1 (second series), active compounds read low 0.941 | S. cerevisiae deletion strains, locus YLR342W, strain FKS1, active compounds read low 0.999 | S. cerevisiae deletion strains, locus YLR357W, strain rsc2, active compounds read low 0.935 | S. cerevisiae deletion strains, locus YLR370C, strain arc18, active compounds read low 1 | S. cerevisiae deletion strains, locus YLR371W, strain rom2, active compounds read low 0.985 | S. cerevisiae deletion strains, locus YLR384C, strain iki3, active compounds read low 1.01 | S. cerevisiae deletion strains, locus YLR418C, strain cdc73, active compounds read low 0.883 | S. cerevisiae deletion strains, locus YML016C, strain PPZ1, active compounds read low 1.01 | S. cerevisiae deletion strains, locus YML032C, strain rad52, active compounds read low 0.989 | S. cerevisiae deletion strains, locus YML120C, strain ndi1, active compounds read low 0.989 | S. cerevisiae deletion strains, locus YML124C, strain tub3, active compounds read low 0.995 | S. cerevisiae deletion strains, locus YMR058W, strain fet3, active compounds read low 1 | S. cerevisiae deletion strains, locus YMR078C, strain ctf18, active compounds read low 0.99 | S. cerevisiae deletion strains, locus YMR125W, strain sto1, active compounds read low 1.01 | S. cerevisiae deletion strains, locus YMR129W, active compounds read low 0.983 | S. cerevisiae deletion strains, locus YMR205C, strain PFK2, active compounds read low 0.972 | S. cerevisiae deletion strains, locus YMR223W, strain ubp8, active compounds read low 0.967 | S. cerevisiae deletion strains, locus YMR231W, strain pep5, active compounds read low 1.01 | S. cerevisiae deletion strains, locus YMR263W, strain SAP30, active compounds read low 1 | S. cerevisiae deletion strains, locus YMR307W, strain GAS1, active compounds read low 1.03 | S. cerevisiae deletion strains, locus YNL067W, strain RPL9B, active compounds read low 0.996 | S. cerevisiae deletion strains, locus YNL071W, strain lat1, active compounds read low 0.957 | S. cerevisiae deletion strains, locus YNL128W, strain TEP1, active compounds read low 0.992 | S. cerevisiae deletion strains, locus YNL153C, strain GIM3, active compounds read low 1.02 and 1.01 | S. cerevisiae deletion strains, locus YNL183C, strain NPR1, active compounds read low 0.946 | S. cerevisiae deletion strains, locus YNL197C, strain WHI3, active compounds read low 1.01 | S. cerevisiae deletion strains, locus YNL209W, strain ssb2, active compounds read low 1.02 | S. cerevisiae deletion strains, locus YNL224C, strain SQS1, active compounds read low 1.02 | S. cerevisiae deletion strains, locus YNL233W, strain BNI4, active compounds read low 1.01 | S. cerevisiae deletion strains, locus YNL248C, strain rpa49, active compounds read low 0.989 | S. cerevisiae deletion strains, locus YNL250W, strain rad50, active compounds read low 0.981 | S. cerevisiae deletion strains, locus YNL271C, strain bni1, active compounds read low 0.994 | S. cerevisiae deletion strains, locus YNL298W, strain CLA4, active compounds read low 0.989 | S. cerevisiae deletion strains, locus YNL307C, strain MCK1, active compounds read low 0.983 | S. cerevisiae deletion strains, locus YNL322C, strain KRE1 (second series), active compounds read low 1.01 | S. cerevisiae deletion strains, locus YNL322C, strain KRE1, active compounds read low 0.985 | S. cerevisiae deletion strains, locus YNR049C, strain mso1, active compounds read low 1.01 | S. cerevisiae deletion strains, locus YNR052C, strain pop2, active compounds read low 0.986 | S. cerevisiae deletion strains, locus YOL006C, strain TOP1, active compounds read low 1.05 | S. cerevisiae deletion strains, locus YOL012C, strain htz1 0.951 | S. cerevisiae deletion strains, locus YOL147C, strain pex11, active compounds read low 0.995 | S. cerevisiae deletion strains, locus YOR001W, strain rrp6, active compounds read low 0.977 | S. cerevisiae deletion strains, locus YOR061W, strain CKA2, active compounds read low 1.01 | S. cerevisiae deletion strains, locus YOR069W, strain VPS5, active compounds read low 1 | S. cerevisiae deletion strains, locus YOR070C, strain gyp1, active compounds read low 1 | S. cerevisiae deletion strains, locus YOR080W, strain dia2, active compounds read low 0.993 | S. cerevisiae deletion strains, locus YOR083W, strain WHI5 (second series), active compounds read low 0.993 | S. cerevisiae deletion strains, locus YOR083W, strain WHI5, active compounds read low 0.983 | S. cerevisiae deletion strains, locus YOR106W, strain vam3, active compounds read low 0.979 | S. cerevisiae deletion strains, locus YOR136W, strain idh2, active compounds read low 0.993 | S. cerevisiae deletion strains, locus YOR144C, strain elg1, active compounds read low 0.989 | S. cerevisiae deletion strains, locus YOR184W, strain ser1, active compounds read low 0.99 | S. cerevisiae deletion strains, locus YOR231W, strain MKK1, active compounds read low 0.98 | S. cerevisiae deletion strains, locus YOR265W, strain rbl2, active compounds read low 1.01 | S. cerevisiae deletion strains, locus YOR270C, strain vph1, active compounds read low 0.942 | S. cerevisiae deletion strains, locus YOR290C, strain snf2, active compounds read low 0.998 | S. cerevisiae deletion strains, locus YOR316C, strain cot1, active compounds read low 1 | S. cerevisiae deletion strains, locus YPL051W, strain arl3, active compounds read low 0.972 | S. cerevisiae deletion strains, locus YPL055C, strain LGE1, active compounds read low 1.01 | S. cerevisiae deletion strains, locus YPL078C, strain atp4, active compounds read low 0.998 | S. cerevisiae deletion strains, locus YPL106C, strain sse1, active compounds read low 1.02 | S. cerevisiae deletion strains, locus YPL240C, strain hsp82, active compounds read low 0.998 | S. cerevisiae deletion strains, locus YPL241C, strain CIN2, active compounds read low 1 | S. cerevisiae deletion strains, locus YPL256C, strain CLN2, active compounds read low 0.994 | S. cerevisiae deletion strains, locus YPR119W, strain clb2, active compounds read low 0.996 | S. cerevisiae deletion strains, locus YPR141C, strain kar3, active compounds read low 0.996 | S. cerevisiae deletion strains, locus YPR163C, strain tif3, active compounds read low 0.995 | S. cerevisiae deletion strains, locus YPR167C, strain met16, active compounds read low 0.993 | S. cerevisiae deletion strains, strain wtn01, active compounds read low 0.974 | S. cerevisiae strains, strain wild type, active compounds read low 1.01
